# Measured values taken from ChEMBL document CHEMBL1157539, “Thousands of chemical starting points for antimalarial lead identification” (Nature, 2010).
# Experiments:
# Assay type in all cases: functional
# Plasmodium falciparum [1] = assay: GSK_TCMDC: Inhibition of Plasmodium falciparum 3D7 in whole red blood cells, using parasite LDH activity as an index of growth. Test compounds present at 2uM
# Plasmodium falciparum [2] = assay: GSK_TCMDC: Inhibition of Plasmodium falciparum Dd2 in whole red blood cells, using parasite LDH activity as an index of growth. Test compounds present at 2uM
# HepG2 = assay: GSK_TCMDC: Percent inhibition of human HepG2 cell line. Test compounds present at 10uM.
Structure (SMILES),Inhibition (Plasmodium falciparum [1]) [%],Inhibition (Plasmodium falciparum [2]) [%],Inhibition (HepG2) [%]
Cc1cc(CNC(=O)c2ccc(-c3ccc(-c4nc5cc(C(F)(F)F)ccc5[nH]4)s3)cc2)on1,93,56,15
OC(CNC1CCCCC1)Cn1c2ccc(I)cc2c2cc(I)ccc21 (centres undefined),100,93,10
COc1ccc(OC)c(Cc2cnc3nc(N)nc(N)c3c2C)c1 [PIRITREXIM],92,97,68
Cl.O=C(Nc1ccc(Cl)c(Cl)c1)N1CCc2cc3nccc(N4CCN5CCC[C@H]5C4)c3cc21,100,75,2
CN(C)CCNC(=O)c1ccc2c(c1)n(C1CCN(S(=O)(=O)c3ccc(-c4ccccc4)cc3)CC1)c(=O)n2CC1CCCCC1,100,66,47
COc1ccc2c(=NN=Cc3ccccc3)cc(C)[nH]c2c1,100,49,0
CCNc1cc(C(=O)N[C@@H](Cc2ccccc2)[C@H](O)CNC(C)CC(C)C)c(F)c(N2CCCCS2(=O)=O)c1.O=CO (some centres undefined),95,66,6
CNCCNCc1ccc(-c2ccc(-c3nc4cc(C(F)(F)F)ccc4[nH]3)s2)cc1.O=C(O)C(F)(F)F,99,100,30
C=CCn1c(Cc2ccccc2)nnc1Sc1ccc(C#N)c([N+](=O)[O-])c1,86,43,7
COc1ccc(NC(=O)CCNc2cc(C)nc(NCCOc3ccccc3)n2)cc1.O=C(O)C(F)(F)F,96,2,0
CN(Cc1cccc(F)c1)C1CCCN(c2cc(NC(=O)c3ccccc3)ccn2)C1.O=C(O)C(F)(F)F (centres undefined),93,50,3
O=C(Nc1cccc(F)c1)N1CCC(CN2CCOC(c3ccccc3)(c3ccccc3)C2)CC1,96,97,12
CC(CCc1ccccc1)NCC(O)c1ccc2c3c(cccc13)C(=O)N2C.Cl (centres undefined),99,57,37
C[C@H](CNc1ccnc(Nc2ccc3[nH]c(=O)[nH]c3c2)n1)c1ccccc1.O=CO,100,0,61
O=S(=O)(NC1=NCCC1)c1cccc(Nc2nc(C(F)(F)F)nc3ccccc23)c1,83,8,6
COCCOC(=O)C(=O)c1c(-c2ccccc2)c(-c2ccc(OC)c(OC)c2)c2c3cc(OC)c(OC)cc3ccn12,100,100,4
N#Cc1ccc(OCCN(Cc2ccccc2C(F)(F)F)c2ccc(C#N)c(C(F)(F)F)c2)cc1,100,84,69
COc1ccc([N+](=O)[O-])cc1N(Cc1ccccc1-c1ccccc1)S(=O)(=O)c1ccc(C(F)(F)F)cc1[N+](=O)[O-],88,92,2
Cl.Oc1ccc2c(c1CNC1CCCCC1)CCCC2,98,94,0
O=C(/C=C/c1ccc(Cl)c(Cl)c1)NCCCCCN1CCC(NC(=O)Nc2cccc(Cl)c2)CC1,100,13,52
COc1ccc2ccc(F)c(CC(=O)N3CCOC(CNCc4cccc(-c5ccsc5)n4)C3)c2n1 (centres undefined),92,1,1
COc1cccc(C=Cc2nc(=O)c3ccccc3o2)c1OC,97,97,0
Cl.O=S(=O)(c1ccc(OCc2ccc(Cl)cc2)cc1)c1cc2c(c(-c3ccc(F)cc3)c1)CCN(CC1CC1)CC2,84,14,0
Cl.Fc1ccccc1COc1ccc(Nc2ncnc3ccc(-c4nnc(C(F)(F)F)o4)cc23)cc1Cl,100,46,7
CCC(C(=O)Nc1ccccc1)n1nc(-c2ccc(C)c(S(=O)(=O)N3CCCCC3)c2)ccc1=O (centres undefined),85,67,0
Cl.NOCCCCOc1ccc(Br)cc1,99,0,0
CC(C)CCNC(=N)Nc1ccc(OCCCCCOc2ccc(NC(=N)NCCC(C)C)cc2)cc1,85,67,14
CN(C)CCNC(=O)N1CCCN(c2ncnc3cc(-c4ccccc4)sc23)CC1.O=C(O)C(F)(F)F,96,37,5
